# Several values for one entry are separate records, joined by “and”; a condition that tells them apart may be missing. Identical values can stand only once.
# How the values were obtained:
# [1] = biological target: Dual specificity protein kinase CLK3 (Homo sapiens) (UniProt P49761); details: at 1 µM;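 further: each value is the mean inhibition of CLK3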
# [2] = biological target: Dual specificity tyrosine-phosphorylation-regulated kinase 1A (Homo sapiens) (UniProt Q13627); details: at 0.1 µM
# [3] = biological target: Dual specificity tyrosine-phosphorylation-regulated kinase 1A (Homo sapiens) (UniProt Q13627); details: at 1 µM
# [4] = biological target: Dual specificity tyrosine-phosphorylation-regulated kinase 1B (Homo sapiens) (UniProt Q9Y463); details: at 0.1 µM
# [5] = biological target: Dual specificity tyrosine-phosphorylation-regulated kinase 1B (Homo sapiens) (UniProt Q9Y463); details: at 1 µM
# [6] = biological target: T1, Dual specificity tyrosine-phosphorylation-regulated kinase 2 (Homo sapiens) (UniProt Q92630); details: at 0.1 µM
# T1 sequence (whole entry): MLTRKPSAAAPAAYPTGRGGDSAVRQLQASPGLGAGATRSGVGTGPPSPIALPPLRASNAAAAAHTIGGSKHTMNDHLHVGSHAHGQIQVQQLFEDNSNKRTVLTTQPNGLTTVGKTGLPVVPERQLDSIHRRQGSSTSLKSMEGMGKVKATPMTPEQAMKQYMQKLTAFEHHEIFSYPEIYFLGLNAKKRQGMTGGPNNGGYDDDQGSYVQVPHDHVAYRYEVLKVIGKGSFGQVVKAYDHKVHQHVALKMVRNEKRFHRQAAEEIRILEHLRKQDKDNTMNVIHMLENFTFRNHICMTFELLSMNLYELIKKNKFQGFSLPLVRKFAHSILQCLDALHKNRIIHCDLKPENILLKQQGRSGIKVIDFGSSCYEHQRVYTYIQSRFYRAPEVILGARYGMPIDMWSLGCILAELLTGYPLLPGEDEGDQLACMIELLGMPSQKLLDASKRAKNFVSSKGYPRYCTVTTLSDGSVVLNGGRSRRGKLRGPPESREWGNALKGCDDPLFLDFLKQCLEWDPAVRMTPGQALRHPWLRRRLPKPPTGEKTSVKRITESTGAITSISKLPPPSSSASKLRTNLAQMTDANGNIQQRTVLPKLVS
# [7] = biological target: T1, Dual specificity tyrosine-phosphorylation-regulated kinase 2 (Homo sapiens); details: at 1 µM
# [8] = biological target: Glycogen synthase kinase-3 alpha (Homo sapiens) (UniProt P49840); details: at 0.1 µM
# [9] = biological target: Glycogen synthase kinase-3 alpha (Homo sapiens) (UniProt P49840); details: at 1 µM
# [10] = biological target: Glycogen synthase kinase-3 beta (Homo sapiens) (UniProt P49841); details: at 0.1 µM
# [11] = biological target: Glycogen synthase kinase-3 beta (Homo sapiens) (UniProt P49841); details: at 1 µM
# [12] = biological target: Homeodomain-interacting protein kinase 1 (Homo sapiens) (UniProt Q86Z02); details: at 0.1 µM
# [13] = biological target: Homeodomain-interacting protein kinase 1 (Homo sapiens) (UniProt Q86Z02); details: at 1 µM
# [14] = biological target: T2, Homeodomain-interacting protein kinase 4 (Homo sapiens) (UniProt Q8NE63); details: at 0.1 µM
# T2 sequence (whole entry): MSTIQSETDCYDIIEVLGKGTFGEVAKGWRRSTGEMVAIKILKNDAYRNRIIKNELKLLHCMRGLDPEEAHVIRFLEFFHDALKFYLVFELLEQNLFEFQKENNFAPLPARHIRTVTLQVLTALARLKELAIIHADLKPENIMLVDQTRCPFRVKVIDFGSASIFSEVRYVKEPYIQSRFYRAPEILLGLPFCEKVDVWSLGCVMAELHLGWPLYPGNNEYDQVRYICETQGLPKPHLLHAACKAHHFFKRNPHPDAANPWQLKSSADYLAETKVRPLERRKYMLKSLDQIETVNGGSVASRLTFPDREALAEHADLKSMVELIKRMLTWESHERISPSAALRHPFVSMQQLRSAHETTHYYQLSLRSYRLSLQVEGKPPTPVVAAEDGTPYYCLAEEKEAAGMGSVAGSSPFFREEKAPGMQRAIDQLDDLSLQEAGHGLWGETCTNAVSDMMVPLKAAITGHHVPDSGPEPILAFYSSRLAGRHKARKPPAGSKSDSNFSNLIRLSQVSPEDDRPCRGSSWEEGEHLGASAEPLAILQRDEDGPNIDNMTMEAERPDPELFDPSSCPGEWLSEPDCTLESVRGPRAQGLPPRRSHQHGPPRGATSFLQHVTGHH
# [15] = biological target: T2, Homeodomain-interacting protein kinase 4 (Homo sapiens); details: at 1 µM
# [16] = biological target: Mitogen-activated protein kinase 9 (Homo sapiens) (UniProt P45984); details: at 0.1 µM
# [17] = biological target: Mitogen-activated protein kinase 9 (Homo sapiens) (UniProt P45984); details: at 1 µM
# [18] = biological target: Mitogen-activated protein kinase 1 (Homo sapiens) (UniProt P28482); details: at 0.1 µM
# [19] = biological target: Mitogen-activated protein kinase 1 (Homo sapiens) (UniProt P28482); details: at 1 µM
# [20] = biological target: Mitogen-activated protein kinase 3 (Homo sapiens) (UniProt P27361); details: at 0.1 µM;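 further: each value is a mean inhibition figure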
# Chain of Mitogen-activated protein kinase 3 (Homo sapiens) (P27361 whole entry): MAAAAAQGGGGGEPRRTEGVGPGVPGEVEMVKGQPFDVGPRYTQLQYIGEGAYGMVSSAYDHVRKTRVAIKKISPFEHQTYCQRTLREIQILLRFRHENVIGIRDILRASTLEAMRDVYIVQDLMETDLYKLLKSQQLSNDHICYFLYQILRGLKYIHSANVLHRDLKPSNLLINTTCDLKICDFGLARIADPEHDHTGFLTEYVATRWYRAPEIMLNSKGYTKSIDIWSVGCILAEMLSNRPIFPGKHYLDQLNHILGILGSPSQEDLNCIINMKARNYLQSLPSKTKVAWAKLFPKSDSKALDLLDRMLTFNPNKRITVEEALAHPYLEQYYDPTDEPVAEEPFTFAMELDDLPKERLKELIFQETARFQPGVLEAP
# Chain of Glycogen synthase kinase-3 alpha (Homo sapiens) (P49840 2-483 limits assumed): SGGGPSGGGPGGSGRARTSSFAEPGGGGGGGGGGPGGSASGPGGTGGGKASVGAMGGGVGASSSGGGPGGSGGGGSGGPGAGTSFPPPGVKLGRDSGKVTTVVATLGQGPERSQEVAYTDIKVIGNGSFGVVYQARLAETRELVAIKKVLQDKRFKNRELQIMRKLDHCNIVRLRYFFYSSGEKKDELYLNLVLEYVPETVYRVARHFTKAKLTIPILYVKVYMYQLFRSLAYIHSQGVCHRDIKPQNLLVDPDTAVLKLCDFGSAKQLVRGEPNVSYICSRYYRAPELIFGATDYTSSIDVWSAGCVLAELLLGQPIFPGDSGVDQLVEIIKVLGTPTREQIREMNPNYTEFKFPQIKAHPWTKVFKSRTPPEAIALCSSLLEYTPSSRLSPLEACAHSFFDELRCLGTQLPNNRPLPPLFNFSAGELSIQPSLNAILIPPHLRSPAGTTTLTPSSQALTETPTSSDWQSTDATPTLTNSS
# Chain of Dual specificity tyrosine-phosphorylation-regulated kinase 1B (Homo sapiens) (Q9Y463 whole entry, looked up): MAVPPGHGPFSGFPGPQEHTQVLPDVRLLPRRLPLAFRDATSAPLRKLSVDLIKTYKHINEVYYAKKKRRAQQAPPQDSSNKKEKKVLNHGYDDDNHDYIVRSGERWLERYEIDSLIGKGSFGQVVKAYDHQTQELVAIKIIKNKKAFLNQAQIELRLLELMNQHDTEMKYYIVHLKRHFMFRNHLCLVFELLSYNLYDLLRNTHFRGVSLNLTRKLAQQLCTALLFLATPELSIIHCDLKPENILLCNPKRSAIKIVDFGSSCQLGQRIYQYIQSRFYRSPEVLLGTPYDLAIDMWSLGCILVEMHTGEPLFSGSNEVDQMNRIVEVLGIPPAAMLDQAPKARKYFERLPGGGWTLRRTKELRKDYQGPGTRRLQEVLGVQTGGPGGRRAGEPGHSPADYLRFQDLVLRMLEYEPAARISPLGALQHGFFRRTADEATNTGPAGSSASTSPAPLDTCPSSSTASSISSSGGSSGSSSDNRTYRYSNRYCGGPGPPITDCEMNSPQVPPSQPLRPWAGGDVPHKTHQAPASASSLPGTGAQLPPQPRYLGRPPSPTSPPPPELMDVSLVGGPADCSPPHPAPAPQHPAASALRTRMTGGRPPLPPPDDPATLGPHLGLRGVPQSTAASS
# Chain of Homeodomain-interacting protein kinase 1 (Homo sapiens) (Q86Z02 whole entry, looked up): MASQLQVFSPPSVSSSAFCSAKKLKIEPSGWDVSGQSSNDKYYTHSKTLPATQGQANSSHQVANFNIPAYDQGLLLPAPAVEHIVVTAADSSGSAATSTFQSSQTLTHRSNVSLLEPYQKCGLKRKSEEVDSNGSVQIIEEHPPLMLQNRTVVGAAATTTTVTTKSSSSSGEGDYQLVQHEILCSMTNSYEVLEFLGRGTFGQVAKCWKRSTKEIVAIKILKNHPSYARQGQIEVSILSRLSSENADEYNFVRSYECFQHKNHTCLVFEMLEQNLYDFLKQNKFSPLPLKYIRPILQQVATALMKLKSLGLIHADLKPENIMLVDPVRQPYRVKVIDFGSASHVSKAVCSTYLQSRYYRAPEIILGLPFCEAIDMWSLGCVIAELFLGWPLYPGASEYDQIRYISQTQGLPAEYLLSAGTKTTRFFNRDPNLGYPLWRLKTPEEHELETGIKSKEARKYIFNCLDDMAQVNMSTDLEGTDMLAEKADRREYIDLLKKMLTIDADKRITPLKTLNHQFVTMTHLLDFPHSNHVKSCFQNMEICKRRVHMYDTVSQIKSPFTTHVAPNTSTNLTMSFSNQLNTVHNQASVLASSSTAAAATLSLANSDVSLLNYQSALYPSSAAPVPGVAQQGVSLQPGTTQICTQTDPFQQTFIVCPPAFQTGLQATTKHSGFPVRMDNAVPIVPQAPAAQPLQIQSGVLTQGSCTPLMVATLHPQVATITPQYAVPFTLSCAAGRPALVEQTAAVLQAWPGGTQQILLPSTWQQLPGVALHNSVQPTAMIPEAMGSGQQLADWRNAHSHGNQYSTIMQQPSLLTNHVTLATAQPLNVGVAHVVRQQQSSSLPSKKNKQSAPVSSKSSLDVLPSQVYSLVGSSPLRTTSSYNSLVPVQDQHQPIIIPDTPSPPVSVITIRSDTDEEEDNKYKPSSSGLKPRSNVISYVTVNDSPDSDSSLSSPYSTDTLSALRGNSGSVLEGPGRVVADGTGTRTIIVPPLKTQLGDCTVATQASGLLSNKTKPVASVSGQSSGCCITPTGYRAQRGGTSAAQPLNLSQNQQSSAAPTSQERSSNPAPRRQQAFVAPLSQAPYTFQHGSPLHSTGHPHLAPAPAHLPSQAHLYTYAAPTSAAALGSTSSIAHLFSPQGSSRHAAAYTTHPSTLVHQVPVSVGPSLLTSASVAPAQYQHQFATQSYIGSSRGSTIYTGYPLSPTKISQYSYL
# Chain of Dual specificity protein kinase CLK3 (Homo sapiens) (P49761 whole entry, looked up): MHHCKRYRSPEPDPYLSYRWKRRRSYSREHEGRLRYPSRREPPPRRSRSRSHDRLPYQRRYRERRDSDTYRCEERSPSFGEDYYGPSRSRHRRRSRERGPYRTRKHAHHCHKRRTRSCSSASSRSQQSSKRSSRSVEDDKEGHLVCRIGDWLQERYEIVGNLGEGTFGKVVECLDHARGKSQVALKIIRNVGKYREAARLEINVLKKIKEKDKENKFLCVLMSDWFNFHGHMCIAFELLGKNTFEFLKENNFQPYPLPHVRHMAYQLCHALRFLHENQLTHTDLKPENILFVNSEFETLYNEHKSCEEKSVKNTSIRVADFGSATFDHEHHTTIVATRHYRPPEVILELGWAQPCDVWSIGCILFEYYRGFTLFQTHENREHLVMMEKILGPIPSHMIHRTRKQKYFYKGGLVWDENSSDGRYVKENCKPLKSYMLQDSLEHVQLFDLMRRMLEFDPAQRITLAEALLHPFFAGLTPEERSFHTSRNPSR
# Chain of Mitogen-activated protein kinase 1 (Homo sapiens) (P28482 whole entry): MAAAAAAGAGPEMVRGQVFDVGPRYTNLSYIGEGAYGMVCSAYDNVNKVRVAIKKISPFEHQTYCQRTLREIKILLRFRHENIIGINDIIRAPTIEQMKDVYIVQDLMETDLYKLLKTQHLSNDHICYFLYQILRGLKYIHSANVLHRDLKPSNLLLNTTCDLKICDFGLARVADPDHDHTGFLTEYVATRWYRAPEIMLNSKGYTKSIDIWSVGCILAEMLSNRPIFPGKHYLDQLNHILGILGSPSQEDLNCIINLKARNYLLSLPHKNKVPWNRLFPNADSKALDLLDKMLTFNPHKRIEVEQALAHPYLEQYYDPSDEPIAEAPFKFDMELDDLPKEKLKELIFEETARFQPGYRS
# Chain of Glycogen synthase kinase-3 beta (Homo sapiens) (P49841 whole entry, looked up): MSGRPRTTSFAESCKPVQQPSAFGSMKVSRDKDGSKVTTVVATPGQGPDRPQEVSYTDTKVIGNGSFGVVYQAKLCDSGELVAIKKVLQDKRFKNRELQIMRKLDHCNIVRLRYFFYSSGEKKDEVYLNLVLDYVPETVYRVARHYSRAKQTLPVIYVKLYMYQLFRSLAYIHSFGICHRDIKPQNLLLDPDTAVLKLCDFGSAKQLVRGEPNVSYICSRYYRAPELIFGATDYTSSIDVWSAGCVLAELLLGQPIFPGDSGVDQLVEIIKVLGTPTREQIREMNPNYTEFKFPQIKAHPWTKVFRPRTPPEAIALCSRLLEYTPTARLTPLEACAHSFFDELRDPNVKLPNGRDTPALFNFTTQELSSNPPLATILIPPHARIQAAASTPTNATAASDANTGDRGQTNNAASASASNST
# Chain of Mitogen-activated protein kinase 9 (Homo sapiens) (P45984 whole entry, looked up): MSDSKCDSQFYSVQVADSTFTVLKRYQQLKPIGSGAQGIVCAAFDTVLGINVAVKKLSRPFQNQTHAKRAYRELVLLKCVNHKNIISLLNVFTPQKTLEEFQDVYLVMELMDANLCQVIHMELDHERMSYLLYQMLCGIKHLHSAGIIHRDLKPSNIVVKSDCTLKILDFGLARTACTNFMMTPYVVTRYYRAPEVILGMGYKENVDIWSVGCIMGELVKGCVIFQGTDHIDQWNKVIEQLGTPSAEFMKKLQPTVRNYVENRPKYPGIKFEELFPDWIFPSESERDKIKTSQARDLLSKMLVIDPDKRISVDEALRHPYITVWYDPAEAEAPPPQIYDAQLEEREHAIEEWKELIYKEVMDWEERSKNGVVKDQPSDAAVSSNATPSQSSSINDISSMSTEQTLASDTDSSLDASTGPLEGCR
Structure (SMILES),inhibition [1],inhibition [2],inhibition [3],inhibition [4],inhibition [5],inhibition [6],inhibition [7],inhibition [8],inhibition [9],inhibition [10],inhibition [11],inhibition [12],inhibition [13],inhibition [14],inhibition [15],inhibition [16],inhibition [17],inhibition [18],inhibition [19],inhibition [20]
COc1cc(Nc2ncc(-c3ccccc3)o2)cc(OC)c1,1.09%,3.59%,6.1%,-8.51%,0.86%,2.09%,1.69%,3.75%,14.6%,2.47%,11.5%,1.55%,17.1%,2.58%,12.5%,3.25%,3.23%,10.2%,6.06%,5.39%
CC1(C)CC(n2cnc(-c3ccc(F)cc3)c2-c2ccnc(N)n2)CC(C)(C)N1,1.38%,1.54%,5.47%,0.78%,1.31%,0.23%,-0.37%,1.97%,5.81%,1.6%,6.07%,-1.4%,-0.7%,-0.06%,1.62%,-1.22%,4.24%,-0.07%,-0.08%,0.44%
CNC(=O)c1cncc(/C=C/c2ccccc2C)c1,2.09%,1.38%,1.83%,0.2%,0.92%,1.99%,3.1%,5.39%,12.3%,5.07%,10.8%,2.37%,3.05%,3.2%,3.78%,3.59%,5.08%,7.05%,5.85%,4.41%
COc1ccc(-c2nn3ncccc3c2-c2ccnc(Nc3ccc(F)c(F)c3)n2)cc1,3.23%,2.77%,4.84%,-0.82%,1.01%,2.83%,3.6%,3.2%,4.32%,3.16%,5%,3.8%,4.38%,1.49%,1.58%,7.25%,23.9%,4.91%,5.09%,3.11%
CS(=O)(=O)CCNCc1ccc(-c2ccc3ncnc(Nc4ccc(OCc5cccc(C(F)(F)F)c5)cc4)c3c2)o1,1.18%,2.76%,5.29%,-0.58%,1.03%,3.45%,6.22%,2.81%,1.39%,1.65%,3.05%,-0.56%,2.78%,0.9%,7.06%,3.75%,7.64%,5.63%,5.84%,4.22%
Nc1nccc(-c2c(-c3ccc(F)cc3)ncn2C2CCNCC2)n1,1.14% and 2.38%,0.55% and 2.23%,3.87% and 4.35%,2.09% and 2.37%,5.26% and 3.56%,-3.5% and -0.2%,1.66% and -0.95%,0.13% and 1.29%,2.91% and 3.54%,-1.49% and 2.54%,2.45% and 5.63%,-0.66% and 2.64%,7.61% and 4.5%,0.4% and 1.82%,8.1% and 1.64%,,,-4.78%,0.6% and 1.9%,-1.7% and 0.12%
COc1c(C(N)=O)cc(-c2ccc(Cl)cc2)cc1-c1ccc(S(N)(=O)=O)cc1,0.31%,3.11%,4.97%,-0.92%,-0.01%,3.75%,8.4%,1.76%,2.57%,0.69%,2.65%,-1.29%,-0.59%,0.4%,1.94%,3.46%,8.22%,5.87%,5.86%,4.58%
Cn1c(-c2nonc2N)nc2cnccc21,7.43%,25.1%,69.3%,11.7%,51.4%,2.37%,10.1%,10.1%,52.1%,5.71%,41.6%,0.83%,13.9%,0.63%,4.4%,0.7%,4.16%,-1.97%,2.95%,0.55%
Cc1ccc(-c2cc3c(NC(=O)C4CC4)ncnc3o2)cc1,7.45%,4.14%,12.6%,1.1%,4.52%,2.48%,8.21%,12.4%,48.7%,7.9%,38.2%,1.63%,9.22%,1.44%,7.28%,0.97%,5.49%,2.94%,4.73%,3%
N#Cc1cccc(Nc2ncc(-c3ccccc3)o2)c1,1.97%,1.47%,5.95%,-0.09%,3.53%,0.71%,2.45%,5.76%,25.6%,2.85%,16.9%,3.5%,20.2%,6.92%,36.4%,1.32%,2.85%,1.39%,3.01%,2.87%
